Results filed as inconclusive are left out. Where a call stands in place of a potency, no number is given. Active and inactive are the calls of the source. Unless noted, the call rests on the fitted dose curve.

Sequence of Nucleoprotein (Lymphocytic choriomeningitis virus (strain Armstrong)) (P09992 whole entry, looked up): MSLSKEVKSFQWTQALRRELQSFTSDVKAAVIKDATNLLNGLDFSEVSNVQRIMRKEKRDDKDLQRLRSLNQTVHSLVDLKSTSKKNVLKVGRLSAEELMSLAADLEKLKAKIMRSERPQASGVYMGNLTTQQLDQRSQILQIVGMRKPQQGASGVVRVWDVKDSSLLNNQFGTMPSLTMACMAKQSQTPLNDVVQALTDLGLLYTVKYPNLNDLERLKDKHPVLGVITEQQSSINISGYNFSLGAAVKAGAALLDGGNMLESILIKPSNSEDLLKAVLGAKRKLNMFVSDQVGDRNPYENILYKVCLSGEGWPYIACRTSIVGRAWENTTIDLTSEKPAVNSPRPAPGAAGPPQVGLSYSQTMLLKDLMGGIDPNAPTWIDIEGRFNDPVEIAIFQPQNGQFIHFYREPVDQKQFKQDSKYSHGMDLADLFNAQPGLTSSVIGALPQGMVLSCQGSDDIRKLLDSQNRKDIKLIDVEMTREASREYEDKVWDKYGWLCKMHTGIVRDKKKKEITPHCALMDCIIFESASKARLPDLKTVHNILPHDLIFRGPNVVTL

System in one experiment: not listed separately
The experiment in a line: qHTS for Inhibitors of the Functional Ribonucleoprotein Complex (vRNP) of Lymphocytic Choriomeningitis Arenaviruses (LCMV): Viability assay - alamar blue signal for LCMV Primary Screen (AID 1347085; calls by dose curve; tested in HEK293 reporter line; further: nearly all actives have a fitted effect of over 80% in size). Conditions: alamar blue viability counter-screen, LCMV vRNP screen cells; series mostly up to 57.5 µM. (In general: qHTS replaces the single test concentration by a dilution series.)
As for `C/C=C/C=C/CO`, the Potency result is “inactive”.

Regarding `CC1=CC=C(C(C)C)CC1`, the Potency entry was “inactive”.

With `CC(C)(O)[C@H](O)COc1c2occc2cc2ccc(=O)oc12`, the Potency entry is “inactive”.

As for `C#CCCC/C(=C\C(=O)N(C)[C@H](C(=O)N(C)[C@H](C(=O)N(C)[C@H](C(=O)N(C)[C@H](C(N)=O)C(C)C)C(C)C)C(C)C)C(C)C)OC`, the Potency entry is “inactive”.

In the case of `O=C(CCCO)CCCCCCCCC[C@H]1N[C@H](CO)[C@@H](O)[C@@H]1O`, the Potency entry is “inactive”.

In the case of `C=C(C)C(O)COc1c2occc2c(OC)c2ccc(=O)oc12` (centres undefined), the Potency result was “inactive”.

Take `CC1(C)OC2CC3C4CC(F)C5=CC(=O)C=CC5(C)C4C(O)CC3(C)[C@]2(C(=O)CO)O1` (some centres undefined): the Potency result was “inactive”.

On to `N#CC(=C(O)c1ccc(Cl)cc1Cl)c1nc2cc(Cl)ccc2c(=O)[nH]1`, for which the Potency entry is “inactive”.

On to `C/C(=C/CCC(C)(O)C1CC[C@@]2(C)[C@@H]3CC=C4[C@@H](CC[C@H](O[C@H]5O[C@@H](CO)[C@H](O)[C@@H](O)[C@@H]5O)C4(C)C)[C@]3(C)C(=O)C[C@]12C)CO[C@@H]1O[C@H](CO)[C@@H](O)[C@H](O)[C@H]1O` (some centres undefined), for which the Potency entry is “inactive”.

Consider `O=C(O)CC(=O)Nc1ccccc1C(=O)O`, for which the Potency entry was “inactive”.

The next experiment has as its target Nucleoprotein (Lymphocytic choriomeningitis virus (strain Armstrong)) (UniProt P09992). The experiment can be described thus: qHTS for Inhibitors of the Functional Ribonucleoprotein Complex (vRNP) of Lymphocytic Choriomeningitis Arenaviruses (LCMV): LCMV Primary Screen - GLuc reporter signal (AID 1347086). Further: nearly all actives have a fitted effect of over 70% in size. Conditions: LCMV minigenome vRNP cell assay, Gaussia luciferase reporter; series mostly up to 57.5 µM.
As for `CC12C=CC(=O)C=C1CCC1C2C(=O)CC2(C)C(=O)CCC12` (centres undefined), the Potency entry was “inactive”.

For `C[C@@H]1CC[C@]2(C(=O)O[C@@H]3O[C@H](CO)[C@@H](O)[C@H](O)[C@H]3O)CC[C@]3(C)C(=CCC4[C@@]5(C)C[C@@H](O)[C@H](O)[C@@](C)(C(=O)O[C@@H]6[C@H](O)C[C@@]7(C)C(CC[C@]8(C)C7CC=C7[C@H]9[C@](C(=O)O[C@@H]%10O[C@H](CO)[C@@H](O)[C@H](O)[C@H]%10O)(CC[C@@H](C)[C@@]9(C)O)CC[C@]78C)[C@@]6(CO)C(=O)O)C5CC[C@]43C)[C@@H]2[C@]1(C)O` (some centres undefined), the Potency result was “inactive”.

Take `COc1ccc(CC(=O)c2ccc(OC3OC(CO)C(O)C(O)C3O)cc2O)cc1` (centres undefined): the Potency result was “inactive”.

Consider `COc1ccc(CCC(=O)O)cc1`, for which the Potency result was “inactive”.

Consider `CC(C)C(=O)OCCc1ccccc1`, for which the Potency result was “inactive”.

As to `CCCCCCCCC(=O)OCC`, the Potency result was “inactive”.

In the case of `C#CCCC[C@@H]1OC(=O)CNC(=O)C([C@@H](C)CC)NC(=O)[C@@H]2CCCN2C(=O)C([C@@H](C)CC)OC(=O)[C@H](Cc2ccccc2)N(C)C(=O)[C@H](C(C)C)NC(=O)C1(C)C` (some centres undefined), the Potency result was “inactive”.

Consider `CC(C)=CCC1=C(O)[C@](O)(CC=C(C)C)C(=O)C(C(=O)CC(C)C)=C1O`, for which the Potency entry was “inactive”.

Regarding `CC(=O)Nc1ccccc1O`, the Potency entry was “inactive”.

As to `C=C1C[C@@]23CC[C@H]4[C@@](C)(CCC[C@@]4(C)C(=O)O)[C@@H]2CC[C@]1(O)C3`, the Potency entry was “inactive”.

As for `O[C@@H]1CCN2Cc3ccccc3N=C12`, the Potency entry is “inactive”.

With `CC1C(=O)OC2CCN3CC=C(COC(=O)C(C)(O)C1(C)O)C23` (centres undefined), the Potency result was “inactive”.

In the case of `C=C1C2CC[C@]3(CCC4[C@@]5(C)CCC[C@@]4(CN(CCO)C5)[C@@H]3C2)[C@@H]1O` (some centres undefined), the Potency result is “inactive”.

Take `CC(C)OC(=O)c1ccccc1`: the Potency entry is “inactive”.

As to `COC(=O)C1=CO[C@@H](O[C@@H]2O[C@H](CO)[C@@H](O)[C@H](O)[C@H]2O)C2C1CC(O)O[C@H]2C` (some centres undefined), the Potency result was “inactive”.

In the case of `CC(O)[C@H]1CC[C@H]2[C@@H]3CC[C@H]4C[C@@H](O)CC[C@]4(C)[C@H]3C(=O)C[C@]12C` (some centres undefined), the Potency entry is “inactive”.

With `CC1=CC(=O)O[C@@H]1[C@@]1(C)C[C@H]2OC(=O)C[C@H]3[C@@H](C)C(=O)C(O)=C1[C@@]23CO`, the Potency entry is “inactive”.

Take `O=C1N[C@@H](Cc2c[nH]c3ccccc23)C(=O)N[C@H]1Cc1c[nH]c2ccccc12`: the Potency entry is “inactive”.

With `N#CC(c1ccc(O)cc1)N1CCCCC1` (centres undefined), the Potency result is “inactive”.

`O=CC(O)C1OC(=O)C(O)C1O` (centres undefined): the Potency result was “inactive”.

`C/C=C(/C)C(=O)OC1Cc2c(ccc3ccc(=O)oc23)OC1(C)C` (centres undefined): the Potency entry was “inactive”.

Regarding `COc1cc2c(c(OC)c1OC)-c1c(cc3c(c1O)OCO3)C[C@@H](C)[C@@H](C)C2`, the Potency entry was “inactive”.

For the molecule `O=C(/C=C/c1ccc(O)cc1)OCc1occc(=O)c1O[C@@H]1OC(CO)[C@@H](O)[C@H](O)[C@@H]1O` (some centres undefined), the Potency result was “inactive”.

Take `C[N+](C)(C)C[C@H](O)CC(=O)[O-]`: the Potency result was “inactive”.

Turning to `CCCc1ccc(OC)cc1`, the Potency entry was “inactive”.

`O=C1c2c(O)cc(O)cc2O[C@@]12c1c(cc(O)c3c1O[C@H](c1ccc(O)cc1)[C@@H](O)C3)O[C@@H]2c1ccc(O)cc1`: the Potency entry is “inactive”.

`CC(C)c1ccc(C=O)cc1`: the Potency result was “inactive”.

With `CC(=O)C1CCC2C3CCC4=CC(=O)C=CC4(C)C3CCC12C` (centres undefined), the Potency entry was “inactive”.

On to `CCCCC(C=O)NC(=O)C(CC(C)C)NC(=O)OCc1ccccc1` (centres undefined), for which the Potency entry is “inactive”.

(Values after PubChem BioAssay (NCATS).)
